# Source: PubChem BioAssay
# Inconclusive results are not listed. Activity calls are given as the source filed them.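 The calls were made as follows, unless noted: active = differentiation response of at least 50%, scaled between solvent and reference control, from cells with both markers; inactive = the rest.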
# Assays:
# [1] = yeast TOR pathway RPL19A-GFP modulators, primary screen, cell-based, S. cerevisiae, multiplex flow cytometry (AID 1862; in the data active = percent of DMSO control GFP below about 86%;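 also: lower values mimic rapamycin by blocking the RPL19A rise seen in DMSO cells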); settings: S. cerevisiae RPL19A-GFP strain, flow cytometry fluorescence, 3 h; at 10 µM; stronger effect = lower value
# [2] = modulators of MEP2-GFP levels in yeast, primary screen, S. cerevisiae, multiplex flow cytometry (AID 1867;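 active = GFP response, as percent of the DMSO control, above the screen-wide mean plus 3 SD, about 139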;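 also: median GFP channel fluorescence of barcode-gated MEP2-GFP cells measured by flow cytometry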); settings: S. cerevisiae MEP2-GFP strain, 3 h, at 10 µM, stronger effect = higher value, 100% means same as DMSO wells
# [3] = modulators of CIT2-GFP expression in yeast, primary screen, S. cerevisiae, GFP fusion, multiplex flow cytometry (AID 1870;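 active = percent response above a set limit, the screen-wide mean plus 3 SD, cut at about 130% in these data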;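 also: barcoded CIT2-GFP strain pooled with four other GFP strains with rapamycin as positive control; median GFP fluorescence per well over plate mean of DMSO wells so 100% = DMSO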); settings: 3 h, at 10 µM, stronger effect = higher value
# [4] = modulators of LAP4-GFP expression in yeast, primary screen, S. cerevisiae, multiplex flow cytometry (AID 1873;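 active = GFP signal, as percent of the solvent control, above the screen mean plus 3 SD, about 149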); settings: 3 h, at 10 µM, stronger effect = higher value
# [5] = modulators of AGP1-GFP expression in yeast TOR pathway, primary screen, cell-based, multiplex flow cytometry, S. cerevisiae (AID 1887;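 active = GFP signal above the screen-wide mean plus 3 SD, that is over about 124.5% of the solvent control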;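 also: AGP1-GFP fusion strain of S. cerevisiae within a five-strain barcoded multiplex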); settings: 3 h, at 10 µM, stronger effect = higher value
# [6] = RPL19A-GFP modulators, yeast TOR pathway, confirmation, cell-based, S. cerevisiae, flow cytometry, cherry picks, mother/daughter gates (AID 2270;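 active = GFP response below 50% of the DMSO control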); settings: S. cerevisiae RPL19A-GFP strain, 3 h, at 10 µM, stronger effect = lower value, 100 = same GFP as DMSO wells
# [7] = LAP4-GFP expression modulators in yeast, confirmation, cell-based, cherry picks, flow cytometry, mother/daughter gates (AID 2271;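 active = GFP response above 150% of the DMSO control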;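 also: ratio of sample to DMSO plate mean so 100% equals DMSO level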); settings: S. cerevisiae LAP4-GFP strain, 3 h, at 10 µM, stronger effect = higher value, 100 means same as DMSO control
# [8] = modulators of MEP2-GFP levels in yeast, confirmation, S. cerevisiae, flow cytometry GFP, cherry picks (AID 2272;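 active = GFP response above 150% of the DMSO control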;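 also: ratio of well signal to plate DMSO mean so 100% equals DMSO level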); settings: S. cerevisiae MEP2-GFP strain, 3 h, at 10 µM, stronger effect = higher value
# [9] = modulators of CIT2-GFP expression in yeast, confirmation, S. cerevisiae, GFP fusion, cherry picks, mother/daughter gates (AID 2274;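 active = GFP response above 150% of the DMSO level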); settings: S. cerevisiae CIT2-GFP strain, flow cytometry, 3 h, at 10 µM, stronger effect = higher value
# [10] = inhibitors of CD8+ T cell-vesicle binding, pilot screen, LFA-1/ICAM-1 modulator project, MLPCN validation set, flow cytometry (AID 2523;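 active = response below a set limit, under 55% cells CD8-positive and vesicle-bound, and CD8 cells' 90th-percentile brightness under 279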;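 as to vesicle binding response: mean PE anti-B7-1 fluorescence of CD8+ cells relative to row control; 100% = QL9-loaded vesicles with DMSO vehicle in the same plate row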); settings: 2C mouse CD8+ T cells, at 7 µM, stronger effect = lower value; double positive events: measured here: CD8+/vesicle+ event percentage
# [11] = target: Integrin beta-1 (Homo sapiens) + Integrin alpha-4 (Homo sapiens) (UniProt P13612+P05556); test: inhibition of HUTS-21 binding to VLA-4, pilot screen, VLA-4 allosteric modulator project, U937 cells, HUTS-21 mAb, flow cytometry, validation set (AID 2674;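 active = inhibition above 50%, about 3 SD of the validation set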;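 also: antibody binding induced by the VLA-4 ligand LDV present at three times its Kd; 0% = LDV ligand with antibody and no compound and 100% = antibody without LDV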); settings: HUTS-21 LIBS mAb binding, at 6.7 µM, stronger effect = higher value, binding induced by LDV ligand
# [12] = superoxide lowering in aged yeast cells, pilot screen, validation compound set (AID 2706;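 active = superoxide response below 65% of plate, a cut near 3 SD across the whole screen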;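 also: yeast exposed to compound for one week at 30 degrees C before staining; 100% = mean of all compound wells on the same plate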); settings: S. cerevisiae aging, superoxide DHE fluorescence; at 10 µM; stronger effect = lower value
# [13] = target: Beta-adrenergic receptor kinase 1 (Homo sapiens) (UniProt P25098); test: GRK2 binders displacing RNA aptamer, biochemical, validation, human GRK2, bead flow cytometry (AID 488806;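 active = aptamer binding inhibition above 30%, about 3 SD of noise from non-fluorescent compounds; inactive = inhibition at or below 30%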); settings: bead-bound GRK2, FAM-aptamer displacement, at 10 µM, stronger effect = higher value
# [14] = target: Beta-2 adrenergic receptor (Homo sapiens) (UniProt P07550); test: beta2AR agonists driving receptor internalization, pilot screen, cell-based, FAP fluorogen, flow cytometry, validation set (AID 504459;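 active = percent response above 42, roughly 3 SD of non-fluorescent test compounds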;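 also: agonist-driven loss of surface beta2AR via internalization measured by FAP dye flow cytometry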); settings: Am2.2-beta2AR cells, FAP surface receptor flow cytometry; at 10 µM; stronger effect = higher value
# [15] = target: AP-2 complex subunit beta (Homo sapiens) (UniProt P63010); test: inhibitors of arrestin peptide binding to AP2, pilot screen, biochemical, validation set, GST-AP2 beads, flow cytometry (AID 504541;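 active = inhibition above 54%, about 3 SD of non-fluorescent compounds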;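 also: AP2 carries R879A mutation and is captured from E. coli lysate; bead-bound FITC arrestin peptide fluorescence measuring arrestin peptide binding to AP2; 0% = DMSO wells and 100% = excess unlabeled arrestin peptide control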); settings: FITC arrestin peptide, at 10 µM, stronger effect = higher value, AP2 beta2 appendage fragment, R879A mutant
# [16] = yeast V-ATPase proton transport modulators, S. cerevisiae, pHLuorin, HTS validation (AID 504600; in the data active = response above about 15%;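 also: plate controls were DMSO for no effect and reference compound for full effect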); settings: S. cerevisiae pHLuorin cytosolic pH, at 10 µM, stronger effect = higher value
# [17] = system: anti-desmoglein-3 scFv antibody binding to human DSG3; test: inhibitors of anti-DSG3 scFv binding to DSG3, pilot screen, biochemical, validation compound set, bead-based, flow cytometry (AID 588368;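 active = binding below the plate cutoff, the plate median minus 3 SD, with a reading above zero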;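 also: signal is the median channel fluorescence of bead-bound GFP antibody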); settings: Protein G beads, DSG3-Fc, scFv-GFP binding, at 10 µM, stronger effect = lower value
# [18] = inhibitors of fungal efflux pumps CDR1, CDR2, MDR1, pilot screen, validation compound set, multiplex, phenotypic (AID 588506;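 active = efflux inhibition above 0.42, the validation set average plus 4 SD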;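 also: Nile Red retained in cells so higher fluorescence means more efflux inhibition; 0 = negative control wells and 1 = enniatin B 25 µM full block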); settings: S. cerevisiae pump-expressing triplex, Nile Red efflux flow cytometry; at 10 µM; stronger effect = higher value; the pumps come from Candida albicans
# [19] = target: ATP-binding cassette sub-family B member 6 (Homo sapiens) (UniProt Q9NP58); test: ABCB6 transporter inhibitors, pilot screen, K562-ABCB6 cells, flow cytometry, validation set (AID 588550;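 active = inhibition above the screen-wide mean plus 3 SD, about 51%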;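 also: 0% = DMSO wells and 100% = benzethonium chloride 70 µM positive control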); settings: K562-ABCB6 porphyrin accumulation, 1 h, at 10 µM, stronger effect = higher value
# [20] = promoters of myeloid differentiation in arrested cells, primary screen, cell-based, GFP/MAC1 double positive, flow cytometry, validation set (AID 588685); settings: ER-HoxA9 marrow cells, stronger effect = higher value, normalized: vehicle 0, fulvestrant 100;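 also: compound exposure lasts four days before antibody staining and flow analysis; 0% = DMSO wells and 100% = 5 µM fulvestrant positive control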
# [21] = measured here: daughter cell gate
# [22] = measured here: mother cell gate
# [23] = measured here: daughter cell gate response
# [24] = measured here: mother cell gate response
# Chain of Integrin beta-1 (Homo sapiens) + Integrin alpha-4 (Homo sapiens) (P05556 whole entry, looked up): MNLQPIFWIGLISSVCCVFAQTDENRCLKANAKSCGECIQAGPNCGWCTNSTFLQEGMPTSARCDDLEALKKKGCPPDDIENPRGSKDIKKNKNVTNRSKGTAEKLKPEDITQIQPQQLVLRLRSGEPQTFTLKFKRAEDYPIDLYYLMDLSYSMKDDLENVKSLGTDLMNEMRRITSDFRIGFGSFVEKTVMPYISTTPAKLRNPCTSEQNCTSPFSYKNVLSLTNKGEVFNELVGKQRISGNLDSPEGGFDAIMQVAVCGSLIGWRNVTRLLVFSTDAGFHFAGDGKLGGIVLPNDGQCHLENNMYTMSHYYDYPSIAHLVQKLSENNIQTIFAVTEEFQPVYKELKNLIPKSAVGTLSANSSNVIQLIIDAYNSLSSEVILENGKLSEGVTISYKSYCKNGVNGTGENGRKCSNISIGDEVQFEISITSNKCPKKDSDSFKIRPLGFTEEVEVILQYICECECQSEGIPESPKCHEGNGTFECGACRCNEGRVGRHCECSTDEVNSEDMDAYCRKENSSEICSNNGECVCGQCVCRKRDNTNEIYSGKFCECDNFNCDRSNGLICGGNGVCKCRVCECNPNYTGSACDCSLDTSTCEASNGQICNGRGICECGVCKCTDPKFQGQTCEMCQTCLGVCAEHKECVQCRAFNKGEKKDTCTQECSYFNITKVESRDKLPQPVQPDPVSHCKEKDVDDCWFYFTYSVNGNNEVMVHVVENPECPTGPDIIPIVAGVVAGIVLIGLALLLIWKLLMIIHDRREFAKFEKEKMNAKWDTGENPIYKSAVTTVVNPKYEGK
# Chain of Integrin beta-1 (Homo sapiens) + Integrin alpha-4 (Homo sapiens) (P13612 whole entry, looked up): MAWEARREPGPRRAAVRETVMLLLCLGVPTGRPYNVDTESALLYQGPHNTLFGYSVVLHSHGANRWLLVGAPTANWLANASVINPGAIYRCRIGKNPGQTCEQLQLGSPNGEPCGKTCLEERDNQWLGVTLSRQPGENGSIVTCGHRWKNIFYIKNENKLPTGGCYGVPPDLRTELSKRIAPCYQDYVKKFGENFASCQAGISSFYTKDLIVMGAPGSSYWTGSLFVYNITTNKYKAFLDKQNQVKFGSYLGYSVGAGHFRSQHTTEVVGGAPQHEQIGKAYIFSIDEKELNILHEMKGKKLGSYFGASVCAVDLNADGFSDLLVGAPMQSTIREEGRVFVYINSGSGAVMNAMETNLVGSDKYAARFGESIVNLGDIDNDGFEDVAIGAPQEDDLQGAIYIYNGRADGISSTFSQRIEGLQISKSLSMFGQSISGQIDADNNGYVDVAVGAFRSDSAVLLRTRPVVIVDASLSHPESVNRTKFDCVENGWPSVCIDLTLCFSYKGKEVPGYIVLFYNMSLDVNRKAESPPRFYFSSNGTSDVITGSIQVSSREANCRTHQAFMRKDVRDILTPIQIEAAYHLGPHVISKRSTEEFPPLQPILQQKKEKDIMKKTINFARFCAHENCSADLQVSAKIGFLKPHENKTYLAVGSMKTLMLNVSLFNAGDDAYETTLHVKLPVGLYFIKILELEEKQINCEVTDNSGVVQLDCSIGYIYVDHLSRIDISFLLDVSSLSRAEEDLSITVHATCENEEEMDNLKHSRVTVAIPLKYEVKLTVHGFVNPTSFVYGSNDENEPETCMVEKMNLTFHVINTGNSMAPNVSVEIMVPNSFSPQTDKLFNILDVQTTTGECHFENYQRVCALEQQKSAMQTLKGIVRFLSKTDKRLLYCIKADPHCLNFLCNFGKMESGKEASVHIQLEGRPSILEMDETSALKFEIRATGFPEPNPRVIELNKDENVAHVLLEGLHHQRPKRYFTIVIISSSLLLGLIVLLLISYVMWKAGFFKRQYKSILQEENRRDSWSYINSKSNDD
# Chain of ATP-binding cassette sub-family B member 6 (Homo sapiens) (Q9NP58 whole entry, looked up): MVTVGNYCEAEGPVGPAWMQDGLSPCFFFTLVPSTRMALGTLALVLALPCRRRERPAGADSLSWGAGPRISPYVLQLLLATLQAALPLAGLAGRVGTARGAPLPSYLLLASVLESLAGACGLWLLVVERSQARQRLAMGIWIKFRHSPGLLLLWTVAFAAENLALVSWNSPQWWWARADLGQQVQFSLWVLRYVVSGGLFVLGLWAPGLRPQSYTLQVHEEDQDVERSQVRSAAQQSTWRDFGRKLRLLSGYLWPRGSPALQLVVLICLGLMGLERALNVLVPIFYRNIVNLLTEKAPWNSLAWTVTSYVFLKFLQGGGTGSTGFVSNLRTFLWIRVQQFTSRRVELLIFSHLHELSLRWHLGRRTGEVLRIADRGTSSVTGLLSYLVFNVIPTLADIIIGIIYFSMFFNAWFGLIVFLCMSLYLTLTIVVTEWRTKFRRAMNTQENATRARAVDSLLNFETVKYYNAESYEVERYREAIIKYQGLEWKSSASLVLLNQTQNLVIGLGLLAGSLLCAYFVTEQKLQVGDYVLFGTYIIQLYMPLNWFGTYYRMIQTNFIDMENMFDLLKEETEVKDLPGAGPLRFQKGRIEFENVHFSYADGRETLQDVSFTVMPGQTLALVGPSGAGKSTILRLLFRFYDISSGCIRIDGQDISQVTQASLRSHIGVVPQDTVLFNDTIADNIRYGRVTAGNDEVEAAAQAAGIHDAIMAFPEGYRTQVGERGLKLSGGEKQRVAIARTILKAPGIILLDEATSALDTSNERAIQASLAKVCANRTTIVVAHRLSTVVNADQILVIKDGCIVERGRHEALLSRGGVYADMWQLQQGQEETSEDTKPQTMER
# Chain of AP-2 complex subunit beta (Homo sapiens) (P63010 whole entry, looked up, the tested form may be a part, one chain of several): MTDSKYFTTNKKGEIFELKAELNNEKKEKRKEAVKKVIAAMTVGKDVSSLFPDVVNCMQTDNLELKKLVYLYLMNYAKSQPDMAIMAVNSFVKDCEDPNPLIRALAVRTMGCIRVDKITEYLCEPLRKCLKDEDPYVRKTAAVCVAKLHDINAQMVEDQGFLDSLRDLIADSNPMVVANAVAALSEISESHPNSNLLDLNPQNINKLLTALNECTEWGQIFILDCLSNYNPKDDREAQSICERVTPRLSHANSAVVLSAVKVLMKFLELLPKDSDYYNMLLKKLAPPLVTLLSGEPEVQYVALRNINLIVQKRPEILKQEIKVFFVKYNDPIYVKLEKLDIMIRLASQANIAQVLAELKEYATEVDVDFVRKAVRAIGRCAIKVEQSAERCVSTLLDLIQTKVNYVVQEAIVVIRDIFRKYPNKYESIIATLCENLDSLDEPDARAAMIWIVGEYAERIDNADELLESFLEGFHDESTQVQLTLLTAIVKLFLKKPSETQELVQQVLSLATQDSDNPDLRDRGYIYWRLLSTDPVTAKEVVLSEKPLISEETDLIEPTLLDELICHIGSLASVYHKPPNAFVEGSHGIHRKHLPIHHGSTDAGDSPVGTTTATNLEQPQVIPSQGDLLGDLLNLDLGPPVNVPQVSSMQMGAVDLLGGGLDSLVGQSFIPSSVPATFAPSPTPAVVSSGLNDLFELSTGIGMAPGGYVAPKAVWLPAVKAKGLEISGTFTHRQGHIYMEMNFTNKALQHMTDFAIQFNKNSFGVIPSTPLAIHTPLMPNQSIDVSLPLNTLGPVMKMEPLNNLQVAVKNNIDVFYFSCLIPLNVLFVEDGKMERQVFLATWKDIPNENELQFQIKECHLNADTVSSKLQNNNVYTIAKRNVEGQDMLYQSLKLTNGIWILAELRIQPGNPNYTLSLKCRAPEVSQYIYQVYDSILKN
# Chain of Beta-2 adrenergic receptor (Homo sapiens) (P07550 whole entry, looked up): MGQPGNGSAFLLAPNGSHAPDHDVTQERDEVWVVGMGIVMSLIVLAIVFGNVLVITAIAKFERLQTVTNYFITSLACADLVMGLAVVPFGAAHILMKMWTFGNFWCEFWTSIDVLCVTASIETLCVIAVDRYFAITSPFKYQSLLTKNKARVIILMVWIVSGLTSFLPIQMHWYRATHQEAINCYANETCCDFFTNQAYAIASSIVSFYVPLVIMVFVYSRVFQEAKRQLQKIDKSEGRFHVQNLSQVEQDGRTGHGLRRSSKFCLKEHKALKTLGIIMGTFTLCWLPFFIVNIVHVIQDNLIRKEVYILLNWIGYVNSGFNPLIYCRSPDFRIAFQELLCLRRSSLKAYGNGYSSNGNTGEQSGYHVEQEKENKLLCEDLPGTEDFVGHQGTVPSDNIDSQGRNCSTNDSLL
# Chain of Beta-adrenergic receptor kinase 1 (Homo sapiens) (P25098 whole entry, looked up): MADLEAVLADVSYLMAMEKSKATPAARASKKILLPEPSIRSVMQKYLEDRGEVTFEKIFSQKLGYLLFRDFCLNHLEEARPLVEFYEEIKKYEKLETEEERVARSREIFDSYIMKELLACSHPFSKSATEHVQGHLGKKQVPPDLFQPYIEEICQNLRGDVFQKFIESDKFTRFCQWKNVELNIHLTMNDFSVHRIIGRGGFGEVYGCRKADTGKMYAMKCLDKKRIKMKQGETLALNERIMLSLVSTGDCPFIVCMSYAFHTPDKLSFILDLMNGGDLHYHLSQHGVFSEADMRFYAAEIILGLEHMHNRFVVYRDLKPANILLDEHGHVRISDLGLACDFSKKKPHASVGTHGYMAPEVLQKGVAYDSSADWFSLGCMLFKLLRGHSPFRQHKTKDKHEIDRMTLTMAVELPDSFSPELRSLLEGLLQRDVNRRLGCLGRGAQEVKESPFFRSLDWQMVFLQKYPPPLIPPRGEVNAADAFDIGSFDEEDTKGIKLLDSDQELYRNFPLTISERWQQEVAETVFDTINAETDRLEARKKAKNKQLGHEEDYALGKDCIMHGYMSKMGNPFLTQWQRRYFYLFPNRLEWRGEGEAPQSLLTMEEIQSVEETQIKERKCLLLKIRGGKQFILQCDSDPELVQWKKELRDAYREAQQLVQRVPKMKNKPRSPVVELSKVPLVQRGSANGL
compound,measurement,setting,value
CC(NCCc1ccc(O)cc1)C(O)c1ccc(O)cc1 (stereo unspecified),percent of DMSO control GFP,[1],92.4% (inactive)
same,GFP response vs DMSO,[2],144% (active)
same,percent response of DMSO control,[3],91.3% (inactive)
same,GFP response vs DMSO,[4],80.9% (inactive)
same,"GFP response, % of DMSO",[5],93.1% (inactive)
same,GFP response vs DMSO,[6],93% (inactive)
same,GFP response vs DMSO,[6]; [21],91.6%
same,GFP response vs DMSO,[6]; [22],94.1%
same,GFP response relative to DMSO,[7],97.9% (inactive)
same,GFP response relative to DMSO,[7]; [23],96%
same,GFP response relative to DMSO,[7]; [24],98.3%
same,GFP response vs DMSO,[8],100% (inactive)
same,"GFP response, % of DMSO",[9],101% (inactive)
same,"GFP response, % of DMSO",[9]; [21],101%
same,"GFP response, % of DMSO",[9]; [22],103%
same,double positive events,[10],59%
same,vesicle binding response,[10],174% (inactive)
same,inhibition,[11],-13.9% (inactive)
same,superoxide response (% of plate),[12],96.5% (inactive)
same,aptamer binding inhibition,[13],2% (inactive)
same,response,[14],0.53% (inactive)
same,inhibition,[15],5.41% (inactive)
same,response,[16],-1.74% (inactive)
same,binding (% of control),[17],103% (inactive)
same,efflux inhibition (fraction of control),[18],-0.31 (inactive)
same,inhibition,[19],10% (inactive)
same,differentiation response,[20],-8.19% (inactive)
CC(=O)Nc1ccccc1O,percent of DMSO control GFP,[1],87.8% (inactive)
same,GFP response vs DMSO,[2],152% (active)
same,percent response of DMSO control,[3],102% (inactive)
same,GFP response vs DMSO,[4],85.3% (inactive)
same,"GFP response, % of DMSO",[5],86.6% (inactive)
same,GFP response vs DMSO,[6],99% (inactive)
same,GFP response vs DMSO,[6]; [21],101%
same,GFP response vs DMSO,[6]; [22],99.8%
same,GFP response relative to DMSO,[7],93.8% (inactive)
same,GFP response relative to DMSO,[7]; [23],98.7%
same,GFP response relative to DMSO,[7]; [24],93.1%
same,GFP response vs DMSO,[8],100% (inactive)
same,"GFP response, % of DMSO",[9],110% (inactive)
same,"GFP response, % of DMSO",[9]; [21],105%
same,"GFP response, % of DMSO",[9]; [22],113%
same,double positive events,[10],61.6%
same,vesicle binding response,[10],142% (inactive)
same,inhibition,[11],6.46% (inactive)
same,superoxide response (% of plate),[12],87.6% (inactive)
same,aptamer binding inhibition,[13],6% (inactive)
same,response,[14],2.64% (inactive)
same,inhibition,[15],0.05% (inactive)
same,response,[16],0.98% (inactive)
same,binding (% of control),[17],101% (inactive)
same,efflux inhibition (fraction of control),[18],-0.28 (inactive)
same,inhibition,[19],8% (inactive)
same,differentiation response,[20],3.28% (inactive)
C1COC(NC(C2CC2)C2CC2)=N1,percent of DMSO control GFP,[1],89.3% (inactive)
same,GFP response vs DMSO,[2],148% (active)
same,percent response of DMSO control,[3],110% (inactive)
same,GFP response vs DMSO,[4],85.3% (inactive)
same,"GFP response, % of DMSO",[5],94.5% (inactive)
same,GFP response vs DMSO,[6],96% (inactive)
same,GFP response vs DMSO,[6]; [21],97.1%
same,GFP response vs DMSO,[6]; [22],97.6%
same,GFP response relative to DMSO,[7],95.4% (inactive)
same,GFP response relative to DMSO,[7]; [23],96%
same,GFP response relative to DMSO,[7]; [24],95.1%
same,GFP response vs DMSO,[8],96.2% (inactive)
same,"GFP response, % of DMSO",[9],98.3% (inactive)
same,"GFP response, % of DMSO",[9]; [21],101%
same,"GFP response, % of DMSO",[9]; [22],97.3%
same,double positive events,[10],64.4%
same,vesicle binding response,[10],227% (inactive)
same,inhibition,[11],17.1% (inactive)
same,superoxide response (% of plate),[12],96.6% (inactive)
same,aptamer binding inhibition,[13],3% (inactive)
same,response,[14],3.85% (inactive)
same,inhibition,[15],11.9% (inactive)
same,response,[16],9.25% (inactive)
same,binding (% of control),[17],98.3% (inactive)
same,efflux inhibition (fraction of control),[18],0.23 (inactive)
same,inhibition,[19],6% (inactive)
same,differentiation response,[20],0.82% (inactive)
